Test results: the supplement of paper PMC12669032

Tests used:
Assay in all cases: growth AUC relative to DMSO control (median of replicates) (fraction); higher = more growth (less inhibition), active = hit call of the paper
Details in all cases: 20 µM; 24 h;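 active = AUC reduced over 20% with Padj below 0.05 in at least 2 of 3 replicates; inactive = otherwise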
Coprococcus comes = test system: Coprococcus comes
Method in brief: (§1)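 In round-bottom 96-well plates sealed with pierced gas-permeable seals, gut bacterial monocultures in mGAM were grown anaerobically at 37 °C from OD600 0.05 with 20 µM compound (1% DMSO). OD600 readings were taken hourly for 24 h, and the minimum OD was set to 0. Area under the growth curve was then normalised to the plate median of solvent-only wells, or to row and column medians on the industrial chemical plate. The value given is the median of three biological replicates grown on separate days.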

Escherichia coli ED1a = test system: Escherichia coli ED1a
Method in brief: as §1

Escherichia coli IAI1 = test system: Escherichia coli IAI1
Method in brief: as §1

Eubacterium rectale = test system: Eubacterium rectale
Method in brief: as §1

[1] = test system: Fusobacterium nucleatum subsp. animalis
Method in brief: as §1

Lactobacillus gasseri = test system: Lactobacillus gasseri
Method in brief: as §1

Lactobacillus paracasei = test system: Lactobacillus paracasei
Method in brief: as §1

Odoribacter splanchnicus = test system: Odoribacter splanchnicus
Method in brief: as §1

[2] = test system: Parabacteroides distasonis
Method in brief: as §1

Parabacteroides merdae = test system: Parabacteroides merdae
Method in brief: as §1

Roseburia intestinalis = test system: Roseburia intestinalis
Method in brief: as §1

Streptococcus salivarius = test system: Streptococcus salivarius
Method in brief: as §1

Measured: growth AUC

Clc1ccc(Cl)cc1
inactive: Coprococcus comes 0.985 | Escherichia coli ED1a 1 | Escherichia coli IAI1 1 | Eubacterium rectale 1.05 | [1] 1.1 | Lactobacillus gasseri 0.981 | Lactobacillus paracasei 0.936 | Odoribacter splanchnicus 1.03 | [2] 0.999 | Parabacteroides merdae 1.02 | Roseburia intestinalis 1.01 | Streptococcus salivarius 1.02

COc1nc(NC(C)C)nc(NC(C)C)n1
inactive: Coprococcus comes 1.01 | Escherichia coli ED1a 1.01 | Escherichia coli IAI1 1.02 | Eubacterium rectale 0.97 | [1] 0.885 | Lactobacillus gasseri 0.984 | Lactobacillus paracasei 1.01 | Odoribacter splanchnicus 1.03 | [2] 1.03 | Parabacteroides merdae 1.02 | Roseburia intestinalis 0.963 | Streptococcus salivarius 1.05

CCc1cccc(C)c1N(C(=O)CCl)[C@@H](C)COC
inactive: Coprococcus comes 0.976 | Escherichia coli ED1a 0.981 | Escherichia coli IAI1 1.01 | Eubacterium rectale 1.06 | [1] 1.15 | Lactobacillus gasseri 0.944 | Lactobacillus paracasei 1.01 | Odoribacter splanchnicus 1.02 | [2] 1.01 | Parabacteroides merdae 0.938 | Roseburia intestinalis 1.03 | Streptococcus salivarius 1.02

CC(C)OC(=O)C(O)(c1ccc(Br)cc1)c1ccc(Br)cc1
inactive: Coprococcus comes 0.905 | Escherichia coli ED1a 1.01 | Escherichia coli IAI1 1.01 | Eubacterium rectale 0.912 | [1] 1.01 | Lactobacillus gasseri 0.918 | Lactobacillus paracasei 0.981 | Odoribacter splanchnicus 1.05 | [2] 0.854 | Parabacteroides merdae 0.868 | Roseburia intestinalis 1 | Streptococcus salivarius 0.962

O=[N+]([O-])C(Br)(CO)CO
inactive: Coprococcus comes 0.925 | Escherichia coli ED1a 1 | Escherichia coli IAI1 0.987 | Eubacterium rectale 0.949 | [1] 1 | Lactobacillus gasseri 0.958 | Lactobacillus paracasei 0.999 | Odoribacter splanchnicus 1 | [2] 1.03 | Parabacteroides merdae 0.998 | Roseburia intestinalis 0.964 | Streptococcus salivarius 0.967

Cc1c(N)cccc1N
inactive: Coprococcus comes 1.01 | Escherichia coli ED1a 0.995 | Escherichia coli IAI1 0.981 | Eubacterium rectale 1.01 | [1] 1.04 | Lactobacillus gasseri 1.01 | Lactobacillus paracasei 0.991 | Odoribacter splanchnicus 0.938 | [2] 0.995 | Parabacteroides merdae 1.01 | Roseburia intestinalis 0.997 | Streptococcus salivarius 1.01

Cn1cc(-c2ccccc2)c(=O)c(-c2cccc(C(F)(F)F)c2)c1
inactive: Coprococcus comes 1.02 | Escherichia coli ED1a 0.978 | Escherichia coli IAI1 0.968 | Eubacterium rectale 0.998 | [1] 0.907 | Lactobacillus gasseri 0.963 | Lactobacillus paracasei 0.983 | Odoribacter splanchnicus 0.974 | [2] 0.999 | Parabacteroides merdae 0.943 | Roseburia intestinalis 1.04 | Streptococcus salivarius 0.986

CCCCC(CC)COC(=O)c1ccccc1C(=O)OCC(CC)CCCC (stereo unspecified)
inactive: Coprococcus comes 0.999 | Escherichia coli ED1a 0.983 | Escherichia coli IAI1 0.977 | Eubacterium rectale 1.02 | [1] 1 | Lactobacillus gasseri 0.892 | Lactobacillus paracasei 1.07 | Odoribacter splanchnicus 1.1 | [2] 0.985 | Parabacteroides merdae 0.965 | Roseburia intestinalis 0.971 | Streptococcus salivarius 0.967

OCC(O)CCl (stereo unspecified)
inactive: Coprococcus comes 0.999 | Escherichia coli ED1a 0.947 | Escherichia coli IAI1 1 | Eubacterium rectale 1 | [1] 0.987 | Lactobacillus gasseri 0.993 | Lactobacillus paracasei 0.978 | Odoribacter splanchnicus 1.01 | [2] 1.02 | Parabacteroides merdae 0.991 | Roseburia intestinalis 1.02 | Streptococcus salivarius 1

COP(=S)(Oc1cc(Cl)c(Br)cc1Cl)c1ccccc1 (stereo unspecified)
inactive: Coprococcus comes 1.02 | Escherichia coli ED1a 1.01 | Escherichia coli IAI1 0.992 | Eubacterium rectale 0.893 | [1] 1.03 | Lactobacillus gasseri 0.852 | Lactobacillus paracasei 0.982 | Odoribacter splanchnicus 1.03 | [2] 0.957 | Parabacteroides merdae 1.01 | Roseburia intestinalis 1.04 | Streptococcus salivarius 1.05

CNC(=O)O/N=C(\C)C(C)S(C)=O (stereo unspecified)
inactive: Coprococcus comes 1.01 | Escherichia coli ED1a 1.02 | Escherichia coli IAI1 0.987 | Eubacterium rectale 0.914 | [1] 1.02 | Lactobacillus gasseri 0.881 | Lactobacillus paracasei 1.02 | Odoribacter splanchnicus 1.04 | [2] 1.05 | Parabacteroides merdae 1.02 | Roseburia intestinalis 0.991 | Streptococcus salivarius 0.96

ClC1C(Cl)C(Cl)C(Cl)C(Cl)C1Cl (mixture of isomers)
inactive: Coprococcus comes 1.03 | Escherichia coli ED1a 1.01 | Escherichia coli IAI1 0.981 | Eubacterium rectale 0.936 | [1] 0.966 | Lactobacillus gasseri 1.08 | Lactobacillus paracasei 1 | Odoribacter splanchnicus 0.935 | [2] 1.04 | Parabacteroides merdae 0.949 | Roseburia intestinalis 1.02 | Streptococcus salivarius 0.974

O=C(NC(=O)c1c(F)cccc1F)Nc1cc(Cl)c(OC(F)(F)C(F)F)c(Cl)c1
inactive: Coprococcus comes 0.96 | Escherichia coli ED1a 0.965 | Escherichia coli IAI1 0.982 | Eubacterium rectale 0.892 | [1] 0.877 | Lactobacillus gasseri 0.986 | Lactobacillus paracasei 0.62 | Odoribacter splanchnicus 0.983 | [2] 0.994 | Parabacteroides merdae 0.992 | Roseburia intestinalis 0.977 | Streptococcus salivarius 0.962
